AmpC no deterg: inhibitors of E. coli AmpC beta-lactamase without detergent; P00811; AmpC nitrocefin hydrolysis, absorbance 480 nm, 0.0001% Triton; Potency, µM (doses to about 57.1 µM), without a hit: top-dose activity change, negative = inhibition, usual class: inhibitors; 0.52% of 330,000 active; AID 485341;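 note: plate controls were no compound for no effect and no enzyme for full effect; nearly all actives have a fitted effect of over 20% in size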
Target sequence (P00811 whole entry, looked up): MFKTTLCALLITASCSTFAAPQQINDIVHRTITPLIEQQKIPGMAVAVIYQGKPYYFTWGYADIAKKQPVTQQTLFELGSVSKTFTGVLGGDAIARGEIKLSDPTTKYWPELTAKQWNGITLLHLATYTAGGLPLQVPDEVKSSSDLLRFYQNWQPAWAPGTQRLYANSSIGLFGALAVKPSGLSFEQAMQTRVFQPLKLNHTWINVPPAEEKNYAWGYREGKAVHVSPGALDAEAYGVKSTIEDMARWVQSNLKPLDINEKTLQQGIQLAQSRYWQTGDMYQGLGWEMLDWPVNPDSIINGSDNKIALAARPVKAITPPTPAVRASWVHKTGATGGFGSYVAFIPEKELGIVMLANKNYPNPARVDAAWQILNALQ
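AmpC (5.3 nM in the dispensed reagent) in 20 mM phosphate pH 7.0 with 0.01% (detergent screen) or 0.0001% Triton X-100 was preincubated with compounds for 15 min at room temperature. Nitrocefin was then added from an 800 uM solution, and hydrolysis was followed at 480 nm.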
Pf growth 48h: P. falciparum growth inhibition at 48 hours (one generation) | P. falciparum luciferase growth in erythrocytes, 48 h | Potency, µM (doses to about 28.7 µM), without a hit: top-dose activity change, negative = inhibition, actives largely listed as inhibitors | 5.9% of 310,000 active | AID 504832; note: % is set by controls: 0 for no effect and ±100 for the full control effect
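Read-out is firefly luciferase luminescence from an integrated reporter in P. falciparum, so falling signal marks reduced parasite growth. Infected erythrocytes were at 2% hematocrit and 0.1% parasitemia (final) in Albumax-supplemented RPMI 1640.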
Pf growth 96h: P. falciparum growth inhibition at 96 hours | Potency, µM (doses to about 28.7 µM), for inactives: at the highest dose activity change, negative = inhibition, most hits filed as inhibitors | P. falciparum luciferase reporter growth, 96 h | 6.9% of 320,000 active; note: % is set by controls: 0 for no effect and ±100 for the full control effect
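Two-generation exposure (96 h) targets delayed-death phenotype. Reporter parasites carrying integrated firefly luciferase, in red cells at 2% hematocrit and 0.05% parasitemia final, kept at 37 C, 5% CO2; luminescence loss indicates inhibition.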
Sm TGR block: S. mansoni TGR enzyme inhibition. purified TGR, DTNB reduction, TNB absorbance 405 nm. Potency, µM (series often up to 114 µM), for the others: at the top dose activity change, negative = inhibition, actives largely listed as inhibitors. 3% of 360,000 active; note: % is set by controls: 0 for no effect and ±100 for the full control effect; nearly all actives have a fitted effect of over 60% in size
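TGR 20 nM + NADPH 100 uM (dispensed conc.), cpd preinc 15 min RT; start with NADPH (500 uM addition) then DTNB (15 mM addition). Kinetic TNB absorbance, 405 nm filter. Four-parameter Hill fit across titration.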
SARS PLP yeast: SARS-CoV PLP inhibition in yeast | Potency, µM (series often up to 32.9 µM), for inactives: at the top dose activity, positive = growth rescue, actives largely listed as activators | AID 485353 | S. cerevisiae expressing SARS-CoV PLpro, growth rescue | 0.19% of 330,000 active; calls by dose curve; note: 0% is about no effect; nearly all actives have a fitted effect of over 55% in size
AmpC detergent: inhibitors of E. coli AmpC beta-lactamase with detergent | 0.041% of 370,000 active | Potency, µM (top dose mostly 114 µM), for inactives: at the highest dose activity change, negative = inhibition, usual class: inhibitors | P00811 | AmpC hydrolysis of nitrocefin, absorbance 480 nm, 0.01% Triton;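 note: 0% = no-compound wells and -100% = no-enzyme wells; nearly all actives have a fitted effect of over 25% in size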
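AmpC (5.3 nM in the dispensed reagent) in 20 mM phosphate pH 7.0 with 0.01% (detergent screen) or 0.0001% Triton X-100 was preincubated with compounds for 15 min at room temperature. Nitrocefin was then added from an 800 uM solution, and hydrolysis was followed at 480 nm.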
* marks the source's active call; other numbers are inactive results; ? = inconclusive; . = no result given; [ ] = another dose, or the depositor's remark. Sampled rows, rich in hits. Any-hit rate of the full collection: about 12%. Unless noted, calls come from the whole dose curve; as a rule, active = well fitted curve in the direction sought with a large enough effect; inconclusive = small, poorly fitted or top-dose-only effect, or another doubt; inactive = no such curve, though single readings can be large; an effect the other way counts as inactive or inconclusive. Potency is the fitted concentration of half-maximal effect.

SMILES | AmpC no deterg | Pf growth 48h | Pf growth 96h | Sm TGR block | SARS PLP yeast | AmpC detergent
COc1cc(OC)cc(-c2c(C#Cc3ccsc3)c3cc(-c4ccccc4OC)ccc3n2C)c1 | -23% | . | . | . | -9% | .
O=C(NCC(c1ccco1)N1CCCC1)c1cc2ccccc2s1 (configuration not stated) | -30% | 2.6µM* | 4.1µM* | -7% | 7%[6.58 µM] | ?
COc1cnc(-c2ccccn2)nc1Sc1ccc(F)cc1 | 69% | 4.7µM* | 1.7µM* | -4% | -5% | 6%
O=C(NC(=S)Nc1ccc2[nH]c(=O)[nH]c2c1)c1cccc(F)c1 | -17% | 41% | 4% | 2.8µM* | -1% | -1%
Cc1cc2c(ncn2Cc2ccccc2)c([N+](=O)[O-])c1C | 3% | ? | ? | 10% | -13% | 7%
C=CCOc1c(OC)cc(Cl)cc1C1NC(=O)NC(C)=C1C(C)=O (configuration not stated) | . | -18% | 3.3µM* | -1% | . | 0%
OC(CN1CCN(Cc2ccccc2)CC1)c1ccc(F)cc1 (configuration not stated) | -6% | ? | -29% | 8% | -4% | -1%
CCN(CC)c1cc(C)c(C#N)c2nc3ccccc3n12 | -18% | 5.9µM* | ? | 23% | 0% | 6%
CS(=O)(=O)c1ccc(C(=O)OC2CCOC2=O)cc1[N+](=O)[O-] (configuration not stated) | -19% | 6.6µM* | ? | 2.8µM* | 2% | -6%
CCc1ccc(NC(=O)C(=O)NCC(c2cccnc2)N2CCN(Cc3ccccc3)CC2)cc1 (configuration not stated) | . | . | . | -4% | . | -7%
COc1ccc2c(c1)CCc1c(C(=O)Nc3c(C)nn(Cc4ccccc4C)c3C)noc1-2 | . | . | . | -2% | . | -3%
Cc1ccccc1C(=O)N1CCc2c([nH]c3ccccc23)C1C(F)(F)F (configuration not stated) | 15% | 12µM* | ? | -13% | -4% | ?
CCN1C(=O)[C@H]2[C@H]3[C@H](O)[C@H](O)C/C(=N\O[C@H](C)c4cn([C@H](CO)Cc5ccccc5)nn4)[C@@H]3CC[C@H]2C1=O | 39% | 21% | -12% | -10% | 2% | ?
CCOC(=O)C1=C(c2ccccc2)OC(N)=C(C#N)C1C1CCCCC1 (configuration not stated) | -35% | 8% | . | -2% | 8% | -4%
CCOc1ccccc1NC(=O)Nc1ccon1 | -15% | 15% | 109% | 9% | 0% | 5%
O=C(COc1ccccc1-c1ccccc1)N/N=C/c1ccc2ccccc2c1 | -17% | -2% | 2.3µM* | 1% | -2% | -7%
CCOC(=O)N1CCN(c2ncnc3c2[nH]c2ccc(F)cc23)CC1 | -33% | ? | 13µM* | 1% | 2% | 0%
COc1ccccc1NC(=O)C(CC=C(Cl)Cl)C(C)=O (configuration not stated) | -11% | -62% | ? | 35µM* | 6% | 4%
CCn1c(=O)c2sccc2n2c(CCCC(=O)N3CCN(c4ccccn4)CC3)nnc12 | 49% | 10µM* | ? | 6% | 3% | 2%
CC(C)(C)c1ccc(C(=O)NCC(c2cccs2)S(=O)(=O)c2cccs2)cc1 (configuration not stated) | . | . | . | 35µM* | . | 11%
Nc1c2c(nc3ccc(Br)cc13)N(C1CCCCC1)CC2 | -28% | ? | 10µM* | -19% | -2% | -15%
C=C(NC(=O)C(=C)NC(=O)c1csc(C2=N[C@@H]3c4csc(n4)[C@@H]4NC(=O)c5csc(n5)[C@@H]([C@](C)(O)[C@H](C)O)NC(=O)[C@@H]5CSC(=N5)/C(=C/C)NC(=O)[C@@H]([C@H](C)O)NC(=O)c5csc(n5)[C@]3(CC2)NC(=O)[C@@H](C)NC(=O)C(=C)NC(=O)[C@@H](C)NC(=O)[C@@H]([C@@H](C)CC)N[C@H]2C=Cc3c([C@H](C)O)cc(nc3[C@@H]2O)C(=O)O[C@H]4C)n1)C(N)=O | . | 5.7µM* | 4.1µM* | . | . | .

High-throughput results from PubChem BioAssay.
